Reference: PubChem BioAssay (EPA / NIEHS)
Where “and” joins values, the source holds several entries; their conditions need not be identical. Identical values can stand only once. Records with an inconclusive call do not appear. A structure can be active in one record and inactive in another. Calls of active or inactive are those of the source. The calls were made as follows, unless noted: active = hit-call score of the fitted dose curve at least 0.9, where 1 is the maximum; inconclusive = response in the unintended direction; inactive = score below 0.9.

What was measured:
[1] = CCTE_Padilla_ZF_144hpf_TERATOSCORE: (Legacy) CCTE's 144 Hour Post-fertilization zebrafish Assay Teratoscore, Padilla Lab (AID 2283679; active = hit-call score of the fitted dose curve at least 0.9, where 1 is the maximum; inactive = score below 0.9;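 as to AC50: zebrafish embryos with chorions exposed by immersion from 6-8 hpf to 5 dpf with daily renewal; teratogenicity score from eye scoring of death hatching and malformations at 144 hpf; higher score means more developmental defects relative to DMSO baseline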)
Outline: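 Larvae scored by eye at 144 hpf for death, hatching and malformations after a day in clean Hanks'. Before that, daily-renewed exposure at 80 uM (0.4% DMSO, 26C) from roughly 6-8 hpf through 5 dpf, 4 embryos per chemical.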

[2] = STM_H9_OrnithineISnorm_perc: Stemina devTOX quickPredict H9 human embryonic stem cell (hESC)-based Assay for Ornithine (ORN) Metabolite Biomarker, Normalized (AID 2283712; active = hit-call score of the fitted dose curve at least 0.9, where 1 is the maximum; inactive = score below 0.9;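 also: ornithine released into spent medium during last day measured by mass spectrometry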)
Outline: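 UPLC-HRMS readout: endogenous ornithine EIC area / 13C-ORN internal standard, then % of 0.1% DMSO median. H9 hESCs (pluripotent), 72h exposure, re-dosed with fresh media q24h; last 24-h spent media, deproteinized in 40% acetonitrile.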

[3] = STM_H9_CystineISnorm_perc: Stemina devTOX quickPredict H9 human embryonic stem cell (hESC)-based Assay for Cystine (CYSS) Metabolite Biomarker, Normalized (AID 2283713; active = hit-call score of the fitted dose curve at least 0.9, where 1 is the maximum; inactive = score below 0.9)
Outline: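 UPLC-HRMS read-out: endogenous cystine peak area in spent medium, normalized to isotope-labeled internal standard and to median of 0.1% DMSO controls. Pluripotent H9 cells, 72h exposure, daily medium/compound replenishment; medium from last 24h sampled.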

[4] = Tanguay_ZF_120hpf_ActivityScore_legacy: (Legacy) Oregon State University Tanguay Lab 120 Hour Post-fertilization zebrafish Assay Score for Activity (AID 2283742);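 as to AC50: dechorionated Tropical 5D wild-type zebrafish embryos held singly per well; static exposure from 6 hpf until 120 hpf at 28 °C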
Outline: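 In this whole-embryo screen, dechorionated zebrafish were exposed from 6 hpf until 120 hpf at 28C under a 0.64% DMSO vehicle. Developmental malformations and death were recorded by brightfield microscopy as binary endpoints.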

[5] = STM_H9_OrnCyssISnorm_ratio: Stemina devTOX quickPredict H9 human embryonic stem cell (hESC)-based Assay for Ornithine (ORN):Cystine (CYSS) Ratio (AID 2283714)
Outline: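 H9 hESC, 72h, q24h re-dose; last-day media → acetonitrile deproteinization → UPLC-HRMS. ORN:CYSS ratio from isotope-normalized EIC areas, vs 0.1% DMSO; MTX references on each plate.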

[6] = CEETOX_H295R_MTT_cell_viability: Viability Assessment in the CeeTox HT-H295R MTT Assay (AID 2283718; active = hit-call score of the fitted dose curve at least 0.9, where 1 is the maximum; inactive = score below 0.9;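 as to AC50: curve fitted both ways so AC50 may mark viability loss or gain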)
Outline: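 H295R cells prestimulated 48 h with 10 uM forskolin, then exposed 48 h to test chemical (0.1% DMSO final). Viability by MTT (0.5 mg/ml, 4 h, 37 C), absorbance 570/650 nm; percent change versus DMSO, bidirectional fit.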

[7] = read-out: Cytochrome P450 (CYP24A1_1), CYP24A1 (gene 1591); assay: LTEA_HepaRG_CYP24A1_1: Life Technologies and Expression Analysis (LTEA) Assay for Cytochrome P450 (CYP24A1_1) using HepaRG (AID 2283671; active = hit-call score of the fitted dose curve at least 0.9, where 1 is the maximum; inactive = score below 0.9); details: mRNA level, 48 h; actives raise or lower the signal
Outline: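 Cultures of human HepaRG were treated in duplicate for 48 h (0.5% DMSO vehicle, highest dose 100 uM). CYP24A1 mRNA by qRT-PCR, normalized to ACTB, GAPDH, POLR2A.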

[8] = molecular target: Luciferin 4-monooxygenase (Photinus pyralis) (UniProt P08659); assay: CCTE_Simmons_QuantiLum_inhib_2: CCTE's Firefly Luciferase Inhibition Assay, Simmons Lab (AID 2283767)
Luciferin 4-monooxygenase (Photinus pyralis), sequence (P08659 whole entry, looked up): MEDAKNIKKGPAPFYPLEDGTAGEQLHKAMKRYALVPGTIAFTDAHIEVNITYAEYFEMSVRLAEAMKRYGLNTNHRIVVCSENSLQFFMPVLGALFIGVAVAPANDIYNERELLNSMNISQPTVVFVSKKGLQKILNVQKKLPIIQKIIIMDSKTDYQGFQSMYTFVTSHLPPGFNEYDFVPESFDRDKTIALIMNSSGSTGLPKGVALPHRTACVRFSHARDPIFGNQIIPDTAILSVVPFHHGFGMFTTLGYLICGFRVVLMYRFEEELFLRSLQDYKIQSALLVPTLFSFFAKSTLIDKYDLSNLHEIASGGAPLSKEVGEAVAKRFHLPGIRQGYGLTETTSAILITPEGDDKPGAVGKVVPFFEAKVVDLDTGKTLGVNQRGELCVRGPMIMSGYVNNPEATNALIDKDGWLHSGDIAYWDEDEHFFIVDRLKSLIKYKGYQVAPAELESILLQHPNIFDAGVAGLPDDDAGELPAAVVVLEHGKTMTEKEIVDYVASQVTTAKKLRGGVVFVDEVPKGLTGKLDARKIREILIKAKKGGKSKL
Outline: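 Cell-free QuantiLum luciferase, 5 ng/well; compounds 5 nM–87.5 uM final, 8 conc, 0.5% DMSO; 30 min, 37C, dark. Detection reagent (150 uM D-luciferin, 147 uM dATP, CoA, DTT, pH 7.8 final) injected per well, kinetic luminescence. Triplicate biological replicates.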

[9] = ArunA_CellTiter_hNC: Viability Assessment in the ArunA Biomedical's Oris Neural Crest (hNC) Cell Migration Assay (AID 2283752)
Outline: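 hNC cells (H9 ESC-derived), 60,000/well, Matrigel, LIF + bFGF medium; 16 h 37C attachment; 72 h compound in test medium; CellTiter Aqueous One read-out; loss-of-signal vs DMSO baseline.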

[10] = ArunA_CellTiter_hNP: Viability Assessment in the ArunA Biomedical's Oris Neural Crest (hNC) Cell Migration Assay (AID 2283753)
Outline: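 Viability read with CellTiter 96 Aqueous One after 72 h chemical exposure of human hNP1 neuroprogenitors, which were plated on Matrigel in LIF/bFGF medium 16 h beforehand. Endpoint fitted in positive direction relative to DMSO.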

[11] = ArunA_Migration_hNP: ArunA Biomedical's Oris Neuroprogenitor (hNP) Cell Migration Assay (AID 2283754)
Outline: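 Readout is calcein-AM fluorescence (ex494/em517) of cells migrating into the detection zone, relative to DMSO. hNP1 cells (H9-derived) grown on Matrigel behind stoppers 16 h, then stoppers pulled and chemical applied 72 h; cytochalasin D as control.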

[12] = ArunA_Migration_hNC: ArunA Biomedical's Oris Neural Crest (hNC) Cell Migration Assay (AID 2283755)
Outline: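 Calcein-AM fluorescence (ex494 nm/em 517 nm) in the stopper-defined detection zone quantifies migration of hNC cells after 72 h chemical exposure; 60,000 cells/well plated on Matrigel with LIF and bFGF, 16 h pre-incubation. DMSO baseline.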

[13] = ArunA_NOG_NucleusCount: ArunA Biomedical's Neurite Outgrowth (NOG) Assay for Nucleus Count (AID 2283756)
Outline: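 Viable neuron count, from Hoechst nuclei passing size and intensity gates, imaged at 20x on differentiated H9-derived human neurons. Exposure lasted 48 h from seeding; activity was scored relative to DMSO.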

[14] = ArunA_NOG_NeuriteLength: ArunA Biomedical's Neurite Outgrowth (NOG) Assay for Neurite Length (AID 2283757)
Outline: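 Total neurite length per neuron, from traced βIII-tubulin-labelled processes longer than 10 um on viable Hoechst-gated cells, was scored as decrease from DMSO. Cells were hESC (H9)-derived neurons given 48 h chemical exposure immediately after seeding.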

[15] = ArunA_NOG_NeuritesPerNeuron: ArunA Biomedical's Neurite Outgrowth (NOG) Assay for Neurites Per Neuron (AID 2283758)
Outline: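 Differentiated human H9-derived neurons exposed to chemicals for 48 h from seeding, then stained with Hoechst and βIII-tubulin/DyLight 488. Automated imaging counted neurites (processes >10 um) per valid neuron; loss of signal versus DMSO scored.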

[16] = ArunA_NOG_BranchPointsPerNeurite: ArunA Biomedical's Neurite Outgrowth (NOG) Assay for Branch Points Per Neurite (AID 2283759)
Outline: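 Automated image analysis traced neurites (processes >10 um) from valid cell bodies after Hoechst and βIII-tubulin staining. hNN cells from H9 embryonic stem cells, 48 h exposure. Fitted bidirectionally against DMSO.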

[17] = test system: zebrafish Androgen Receptor (AR), gene 100005148; assay: ATG_zfAR_XSP1: Attagene TRANS-FACTORIAL Multi-Species (XSP1) HepG2 Assay for zebrafish Androgen Receptor (AR) (AID 2283771)
Outline: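 Gain-of-signal versus DMSO was measured as reporter transcripts quantified by RT-PCR, fluorescent labelling and capillary electrophoresis after 24 h chemical exposure. The cells were HepG2 expressing a chimeric zebrafish AR-GAL4, co-stimulated with 3 nM 6-alpha-fluorotestosterone.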

[18] = molecular target: zebrafish Estrogen Receptor (ESR1), esr1 (gene 259252) (UniProt P57717); assay: ATG_zfER1_XSP1: Attagene TRANS-FACTORIAL Multi-Species (XSP1) HepG2 Assay for zebrafish Estrogen Receptor (ESR1) (AID 2283772)
zebrafish Estrogen Receptor (ESR1), esr1 (gene 259252), sequence (P57717 whole entry, looked up, the tested form may be a part): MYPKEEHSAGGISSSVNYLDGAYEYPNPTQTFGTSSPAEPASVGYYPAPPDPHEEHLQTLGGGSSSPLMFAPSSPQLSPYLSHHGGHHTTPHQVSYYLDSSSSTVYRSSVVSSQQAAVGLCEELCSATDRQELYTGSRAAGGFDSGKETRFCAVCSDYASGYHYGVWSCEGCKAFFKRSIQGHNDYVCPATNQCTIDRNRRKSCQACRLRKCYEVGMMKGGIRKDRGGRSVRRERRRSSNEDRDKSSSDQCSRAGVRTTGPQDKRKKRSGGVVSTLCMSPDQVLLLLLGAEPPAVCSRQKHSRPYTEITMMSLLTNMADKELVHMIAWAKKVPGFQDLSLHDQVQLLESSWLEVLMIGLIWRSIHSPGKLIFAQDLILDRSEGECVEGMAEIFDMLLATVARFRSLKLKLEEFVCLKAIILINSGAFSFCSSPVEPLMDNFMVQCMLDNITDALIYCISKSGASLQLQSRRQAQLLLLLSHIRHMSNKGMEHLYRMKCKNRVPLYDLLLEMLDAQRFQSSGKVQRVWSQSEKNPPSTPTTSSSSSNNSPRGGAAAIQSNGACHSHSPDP
Outline: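 Readout: fluorescent reporter mRNA, RT-PCR plus FAM labelling, HpaI digest, capillary electrophoresis; gain-of-signal fit vs DMSO. HepG2, transient multi-reporter TRANS (NR-GAL4 chimera), 24 h chemical exposure, 3 nM 6-alpha-fluorotestosterone co-added.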

[19] = test system: zebrafish Estrogen Receptor (ESR2B), gene 317733; assay: ATG_zfER2b_XSP1: Attagene TRANS-FACTORIAL Multi-Species (XSP1) HepG2 Assay for zebrafish Estrogen Receptor (ESR2B) (AID 2283773)
Outline: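 Human hepatoma HepG2, transiently transfected with multi-reporter units; exogenous zebrafish ESR2B-Gal4 activity measured. Exposure 24 h alongside 3 nM 6-alpha-fluorotestosterone to partly stimulate AR.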

Measured: AC50

CC(C)CCO
active: [3] 0.118 µM
inactive: [1] | [2] | [4]

Cn1c(=O)cc(Oc2ccc(F)cc2F)c2cnc(NCC(C)(C)O)nc21
inactive: [1] | [2] | [3] | [5] | [6] | [4]

C=CC(=C)CCC=C(C)C
inactive: [7] | [4]

COc1ccc(-n2nc(C(F)F)cc2-c2ccc(S(C)=O)cc2)cc1 (centres undefined)
inactive: [6]
active: [1] 88.9 µM | [4] 151 µM

Nc1ccc(Nc2ccccc2)cc1
active: [1] 10.1 µM | [2] 4.61 µM | [3] 2.69 µM | [5] 3.03 µM | [4] 30.1 µM
inactive: [6] | [8]

Cc1c(-c2cccnc2)c2ccccc2n1CCCCC(=O)O
inactive: [6] | [4]
active: [1] 58.5 µM

COc1cccc(-c2ccc(/C=C\CN3CCCCCC3)cc2Cl)c1
inactive: [6]
active: [1] 2.73 µM | [2] 3.59 µM | [3] 4.11 µM | [5] 3.97 µM | [4] 41.8 µM

Clc1nc(Cl)c(Cl)c(Cl)c1Cl
active: [1] 8.13 µM
inactive: [4]

Fc1ccccc1[C@@H](F)COC1CCC(Nc2ncnc3[nH]ncc23)CC1 (some centres undefined)
inactive: [2] | [3] | [5] | [4]
active: [1] 13.8 µM | [6] 6.77 µM

CC(C)c1cccc(C(C)C)c1N1C(=O)c2ccc(O)cc2C1=O
inactive: [7] | [13] | [14] | [16]
active: [1] 4.71 µM | [2] 27.8 µM | [3] 24 µM | [5] 14.9 µM | [6] 3.83 µM | [4] 29.5 µM | [9] 4.05 µM and 11.8 µM | [10] 20.7 µM | [11] 7.81 µM and 3.04 µM | [12] 7.71 µM and 2.24 µM | [14] 13.3 µM | [15] 5 µM and 13.3 µM

CC(C)=CCC/C(C)=C/CO
active: [1] 15.4 µM
inactive: [4]

O=P(OC(CCl)CCl)(OC(CCl)CCl)OC(CCl)CCl
active: [1] 14.3 µM | [4] 38.3 µM | [12] 1.97 µM | [19] 20.8 µM
not listed: [6] | [7]
inactive: all other assays above
